Screens deposited in PubChem by several laboratories.
Rin1-Abl PPI inh – human Rin1-Abl interaction inhibition. P00519+Q13671. TR-FRET Rin1/Abl binding, biochemical. inhibition, % at 7.35 µM. hit rate 0.4% among 360,000. AID 588664; in the data active means inhibition above about 5%, passing the limit was not always enough
NPR2 activator – GC-B (human) receptor activation. HEK293-GC-B cells, CNP EC30, cGMP TR-FRET; 0% at EC30 CNP, 100% saturating CNP. hit rate 0.11% among 370,000. P20594. AID 1920062. activation, % at 10 µM;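 active means activation at 10 µM reaching about 35% in either raw or pattern-adjusted values, limit read from the data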
Target sequence (P20594 whole entry, looked up): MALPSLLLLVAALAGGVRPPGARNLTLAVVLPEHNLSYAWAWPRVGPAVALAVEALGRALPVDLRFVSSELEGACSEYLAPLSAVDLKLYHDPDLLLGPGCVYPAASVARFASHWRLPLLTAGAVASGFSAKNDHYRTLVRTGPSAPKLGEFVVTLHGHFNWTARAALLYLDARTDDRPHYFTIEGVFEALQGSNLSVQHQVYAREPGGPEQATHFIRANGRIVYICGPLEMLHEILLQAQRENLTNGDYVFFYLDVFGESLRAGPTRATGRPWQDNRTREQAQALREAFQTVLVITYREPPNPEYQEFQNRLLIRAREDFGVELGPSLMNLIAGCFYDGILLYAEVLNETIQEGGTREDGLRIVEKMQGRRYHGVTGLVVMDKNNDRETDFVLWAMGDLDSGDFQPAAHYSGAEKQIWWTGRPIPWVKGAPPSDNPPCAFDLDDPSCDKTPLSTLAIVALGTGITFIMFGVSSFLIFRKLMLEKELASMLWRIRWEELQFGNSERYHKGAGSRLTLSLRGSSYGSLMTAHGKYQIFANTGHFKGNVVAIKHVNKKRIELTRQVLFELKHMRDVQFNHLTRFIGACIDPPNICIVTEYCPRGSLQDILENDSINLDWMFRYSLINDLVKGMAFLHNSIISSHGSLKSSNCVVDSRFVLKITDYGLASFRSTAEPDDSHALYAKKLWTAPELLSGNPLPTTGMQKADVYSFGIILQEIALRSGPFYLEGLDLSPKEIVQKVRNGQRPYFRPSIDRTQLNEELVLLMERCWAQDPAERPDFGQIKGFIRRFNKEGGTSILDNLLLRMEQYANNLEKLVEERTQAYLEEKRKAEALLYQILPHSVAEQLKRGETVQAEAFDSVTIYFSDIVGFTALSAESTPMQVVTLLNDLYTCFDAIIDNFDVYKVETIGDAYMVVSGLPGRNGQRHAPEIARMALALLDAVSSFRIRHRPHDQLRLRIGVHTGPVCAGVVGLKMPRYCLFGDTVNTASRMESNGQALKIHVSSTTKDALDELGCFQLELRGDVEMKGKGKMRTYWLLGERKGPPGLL
CaV13 FRET inh – Disruptors of the CACNA1D IQ motif to Ca2+-dependent inactivation inhibitor domain association, primary screening, Förster resonance energy transfer in intact living … | HEK cells, CFP/YFP FRET ICDI-IQ, plate reader, 10 min; percent FRET-ratio fall versus neutral wells | inhibition, % at 12.3 µM | hit rate 0.098% among 340,000;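 active means mean replicate inhibition of at least 30% and at least 1% of replicates passing that level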;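 further: 0% = median of the neutral control wells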
NPR1 activator – GC-A (human) enzyme activation. hit rate 0.14% among 370,000. activation, % at 10 µM. AID 1671463. P16066. HEK293 GC-A cells, cGMP TR-FRET, EC30 ANP; 0% at EC30 ANP, 100% saturating ANP; in the data active means activation above about 40%
The depositor's hits bear a star; ! = not confirmed by another sample. An excerpt weighted towards active compounds, which were near 0.67% of everything screened.

How did CC1(C)C(=O)OC(c2cccn2-c2ccc([N+](=O)[O-])cc2)C2(CCCCC2)C1=O (stereo not drawn) do in these assays?
Rin1-Abl PPI inh: -2; NPR2 activator: -5; CaV13 FRET inh: -16; NPR1 activator: -2

What do the screens show for `CCN1CCc2c(sc(NC(=O)Nc3ccc(Cl)c(Cl)c3)c2C(N)=O)C1`?
Rin1-Abl PPI inh: 0; NPR2 activator: -5; CaV13 FRET inh: 59*; NPR1 activator: -2

What do the screens show for `Cc1ccccc1NCC(=O)N/N=C/c1ccc[nH]1`?
NPR2 activator: -4; NPR1 activator: -2

Results for ClCc1nnc(-c2cc3c(s2)CCCC3)o1 ?
Rin1-Abl PPI inh: -2; NPR2 activator: 2; CaV13 FRET inh: 2; NPR1 activator: 54*

How did CC(=O)c1csc(-c2cccc(-c3nc4ccc(Cl)cn4c3NC3CCCCC3)c2)c1 do in these assays?
Rin1-Abl PPI inh: 5; NPR2 activator: 56*; CaV13 FRET inh: -12; NPR1 activator: 51*

How did Cn1c(=O)c2c(nc(NCc3ccco3)n2Cc2ccc(Cl)cc2Cl)n(C)c1=O do in these assays?
Rin1-Abl PPI inh: -1; NPR2 activator: 20; CaV13 FRET inh: -4; NPR1 activator: 18

Results for COc1ccc(CN2C(=O)C(C)Nc3ncnc(N4CCN(c5ccccc5)CC4)c32)cc1 (stereo not drawn) ?
Rin1-Abl PPI inh: 2; NPR2 activator: -1; CaV13 FRET inh: 63*!; NPR1 activator: 0

How did NC(=S)N/N=C1\CC(c2ccc3c(c2)OCCO3)Oc2ccc(F)cc21 (stereo not drawn) do in these assays?
Rin1-Abl PPI inh: -1; NPR2 activator: 42*; CaV13 FRET inh: -4; NPR1 activator: 32

What do the screens show for `Cc1ccc(C(=O)n2ccc3ccc(-c4ccc5ccn(Cc6ccccc6)c5c4)cc32)cc1`?
NPR2 activator: 0; NPR1 activator: 2

What do the screens show for `O=C(N/N=C/c1ccc(O)c(O)c1O)/C(=C/c1ccc([N+](=O)[O-])cc1)NC(=O)c1ccccc1`?
Rin1-Abl PPI inh: 15*; NPR2 activator: -6; CaV13 FRET inh: -4; NPR1 activator: -2

What do the screens show for `CCOC(=O)Cc1cc(=O)n2[nH]c(-c3ccccc3)c(-c3ccccc3)c2n1`?
Rin1-Abl PPI inh: -2; NPR2 activator: 10; CaV13 FRET inh: -6; NPR1 activator: 8

What do the screens show for `O=C(O)c1ccccc1C(=O)c1cccc2c(Br)cccc12`?
Rin1-Abl PPI inh: -319; NPR2 activator: 26; CaV13 FRET inh: -5; NPR1 activator: 58*

How did CN(C)c1cccc(-c2cnc(N3CCC(C(N)=O)CC3)s2)c1 do in these assays?
NPR2 activator: -6; NPR1 activator: -3

What do the screens show for `O=C1NC(=S)S/C1=C\c1ccc(SCc2ccco2)o1`?
Rin1-Abl PPI inh: 12*

What do the screens show for `COc1cc(/C=C2\C(=O)N(c3cccc(C(=O)O)c3)N=C2C)ccc1OCc1ccccc1`?
Rin1-Abl PPI inh: 6; NPR2 activator: -7; CaV13 FRET inh: -5; NPR1 activator: 12

How did CC(C)(C)N1C(=O)Cc2c1nc(N)c1c(N)nc(N3CCCCC3CO)c(C#N)c21 (stereo not drawn) do in these assays?
Rin1-Abl PPI inh: 20*

How did O=c1ccc2cc3c4c(c2o1)CCCN4CCC3 do in these assays?
Rin1-Abl PPI inh: -15; NPR2 activator: 1; CaV13 FRET inh: 32*; NPR1 activator: 8

Results for COC(=O)[C@]12C[C@H](CC(=O)NCCc3ccccc3OC)C(=O)N(Cc3cccc4ccccc34)C1=C[C@H](COCc1ccccc1)O[C@@H]2C ?
NPR2 activator: 0; NPR1 activator: 3

Results for COC(=O)[C@]12C[C@H](CC(=O)NCCc3ccccc3OC)C(=O)N(CCc3ccc(OC)c(OC)c3)C1=C[C@H](C(C)(C)C)O[C@@H]2C ?
NPR2 activator: -8; NPR1 activator: -6

What do the screens show for `Cc1cc2oc3cc(NCCC4CCCN4C)ccc3c(=O)c2cc1C` (stereo not drawn)?
Rin1-Abl PPI inh: -8; NPR2 activator: -8; CaV13 FRET inh: 77*; NPR1 activator: 10

How did CCOC(=O)N1CCN(C(=O)C2CCN(C(=O)c3ccccc3C)CC2)CC1 do in these assays?
Rin1-Abl PPI inh: -1; NPR2 activator: 18; CaV13 FRET inh: -5; NPR1 activator: 41*

What do the screens show for `CC(C)c1ccc(NC(=O)O[C@@H]2CC[C@@]34CCCN3C(=O)CCC[C@H]4C2)cc1`?
NPR2 activator: -1; NPR1 activator: -7

How did CCOc1ccc(S(=O)(=O)NC(C)(C)C)cc1-c1nc2c(C(C)(C)C)nn(C)c2c(=O)[nH]1 do in these assays?
Rin1-Abl PPI inh: -2; NPR2 activator: 60*; CaV13 FRET inh: -9; NPR1 activator: 57*
